Test results as given in the supplement of paper PMC3545927.
The other results are listed elsewhere or left out. The true hit rate is not given.

Molecular target: furin, P09958
Assay: furin cleavage Z-score vs untreated control; higher = more cleavage, active = 3.5 or more, inactive = 1 or less, 8 variable residues between constant flanks
In short: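 To give the cleavage Z-score, log read counts were set against furin-free reactions, lowess-adjusted and scaled by median absolute deviation. These counts came from PCR adapter-tagged, sequenced DNA released when purified furin cut 8-mer peptides fused to a cDNA oligonucleotide and held on magnetic beads by their N-terminus. Digests were 0.01 ml, 1:10 enzyme:substrate, in 50 mM HEPES pH 7.5 with CaCl2 and NaCl, for 7.5, 15 or 30 min.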

Sequence of furin, P09958 (P09958 whole entry): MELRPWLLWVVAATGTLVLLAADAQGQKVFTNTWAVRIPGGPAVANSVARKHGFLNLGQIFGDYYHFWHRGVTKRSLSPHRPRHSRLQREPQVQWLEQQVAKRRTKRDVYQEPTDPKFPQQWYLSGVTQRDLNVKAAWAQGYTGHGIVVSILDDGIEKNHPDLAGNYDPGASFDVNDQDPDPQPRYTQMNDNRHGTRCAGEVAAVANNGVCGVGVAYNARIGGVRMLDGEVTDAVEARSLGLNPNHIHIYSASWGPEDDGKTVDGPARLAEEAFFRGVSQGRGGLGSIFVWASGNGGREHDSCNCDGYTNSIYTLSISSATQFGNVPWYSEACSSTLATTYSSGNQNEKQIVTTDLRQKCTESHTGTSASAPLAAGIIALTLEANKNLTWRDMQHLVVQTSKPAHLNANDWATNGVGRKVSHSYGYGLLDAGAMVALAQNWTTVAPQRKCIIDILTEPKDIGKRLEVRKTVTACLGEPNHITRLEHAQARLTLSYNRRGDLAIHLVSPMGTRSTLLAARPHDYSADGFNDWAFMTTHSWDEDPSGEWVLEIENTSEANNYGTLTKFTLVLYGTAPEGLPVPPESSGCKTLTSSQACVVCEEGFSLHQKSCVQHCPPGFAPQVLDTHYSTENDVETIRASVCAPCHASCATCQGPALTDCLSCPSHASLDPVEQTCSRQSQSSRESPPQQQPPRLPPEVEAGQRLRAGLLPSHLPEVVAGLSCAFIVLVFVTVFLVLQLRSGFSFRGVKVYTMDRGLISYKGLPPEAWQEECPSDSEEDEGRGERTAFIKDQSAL

Sequence	furin cleavage Z-score (7.5 min)	furin cleavage Z-score (15 min)	furin cleavage Z-score (30 min)
CAMERCSQHLAGNASASA [HC1713]	1.58	0.689 (inactive)	1.89
CARLSRFPRFAGNASASA [FS-490]	8.21 (active)	11.2 (active)	11.1 (active)
CARLSRPDSGAGNASASA [FS-1749]	-0.794 (inactive)	-0.615 (inactive)	-0.815 (inactive)
CAMLSRFGRFAGNASASA [FS-692]	-0.109 (inactive)	0.852 (inactive)	3.08
CAIPSRRPRFAGNASASA [FS-255]	5.86 (active)	8 (active)	9.09 (active)
CALRHHNLVYAGNASASA [HC1386]	1.49	0.243 (inactive)	1.05
CACINGVCWTAGNASASA [HC697]	-0.68 (inactive)	-1.02 (inactive)	-2.54 (inactive)
CALNCNDSLNAGNASASA [HC374]	-1.18 (inactive)	-0.292 (inactive)	-1.02 (inactive)
CADAESYSSMAGNASASA [HC1351]	1.28	0.832 (inactive)	-0.308 (inactive)
CAVLHRNKRTAGNASASA [FS-1661]	9.47 (active)	9.94 (active)	9.22 (active)
CAISLRFKRTAGNASASA [FS-172]	7.22 (active)	6.1 (active)	6.83 (active)
CAVLEVVTSTAGNASASA [HC2270]	0.137 (inactive)	-0.489 (inactive)	-0.471 (inactive)
CASPGRHKRTAGNASASA [FS-380]	8.84 (active)	8.17 (active)	6.66 (active)
CATPGDPKRTAGNASASA [FS-510]	-0.0828 (inactive)	0.23 (inactive)	-0.487 (inactive)
CAVLGRKKRTAGNASASA [FS-1102]	8.65 (active)	9.15 (active)	8.6 (active)
CAVLRRDVITAGNASASA [FS-2855]	0.181 (inactive)	-1.21 (inactive)	0.595 (inactive)
CASPGRSARPAGNASASA [FS-93]	-1.18 (inactive)	-1.19 (inactive)	-1.31 (inactive)
CAYNPPLVETAGNASASA [HC1307]	-1.06 (inactive)	-1.13 (inactive)	-1.23 (inactive)
CADVEVVTSTAGNASASA [HC2290]	1.98	0.479 (inactive)	0.627 (inactive)
CAYSGGDIYHAGNASASA [HC1648]	-0.433 (inactive)	-0.656 (inactive)	-0.39 (inactive)
CAMHTRCHCGAGNASASA [HC1173]	-0.571 (inactive)	-2.41 (inactive)	-1.42 (inactive)
CATRTIASPKAGNASASA [HC704]	1.03	0.625 (inactive)	-0.793 (inactive)

Sequence	furin cleavage Z-score (7.5 min)	furin cleavage Z-score (15 min)	furin cleavage Z-score (30 min)
CAWRVDGIMHAGNASASA [HC1170]	1.37	0.67 (inactive)	0.743 (inactive)
CAELLRKKRTAGNASASA [FS-991]	5.51 (active)	6.85 (active)	6.38 (active)
CAILSRAKRPAGNASASA [FS-252]	0.222 (inactive)	-1.38 (inactive)	0.306 (inactive)
CAQLLRKKRPAGNASASA [FS-479]	2.18	1.54	4.39 (active)
CAPPPKSPPVAGNASASA [HC1319]	-0.03 (inactive)	-0.325 (inactive)	0.671 (inactive)
CAELGDDGRTAGNASASA [FS-1627]	-0.885 (inactive)	-0.821 (inactive)	-0.581 (inactive)
CAPPPRKKRTAGNASASA [HC1323]	12.7 (active)	14.5 (active)	10.1 (active)
CAIRSGKKRTAGNASASA [FS-669]	-1.71 (inactive)	-0.504 (inactive)	-0.845 (inactive)
CAAAQTFLATAGNASASA [HC693]	-1.34 (inactive)	-1.47 (inactive)	-1.85 (inactive)
CACTPCSAHLAGNASASA [HC2480]	2.02	1.15	0.414 (inactive)
CAHYPCTINYAGNASASA [HC469]	-0.918 (inactive)	-0.579 (inactive)	0.122 (inactive)
CAMEECSGHLAGNASASA [HC1736]	-0.517 (inactive)	-0.79 (inactive)	1.12
CAVWCCSMSYAGNASASA [HC2008]	1.84	-0.334 (inactive)	1.13
CANMWRCPRQAGNASASA [FS-181]	1.61	-1.4 (inactive)	-1.2 (inactive)
CAEQRRRRRQAGNASASA [FS-234]	8.68 (active)	6.63 (active)	6.29 (active)
CAGREERRRQAGNASASA [FS-787]	-0.438 (inactive)	-0.529 (inactive)	0.464 (inactive)
CASPQRRRRQAGNASASA [FS-1415]	7.36 (active)	8.25 (active)	6.4 (active)
CARLRKCVEQAGNASASA [FS-1860]	-0.549 (inactive)	0.53 (inactive)	1.14
CAIGGRFDRQAGNASASA [FS-1012]	-1.34 (inactive)	2.43	1.03
CAIFRRRPRQAGNASASA [FS-801]	5.14 (active)	4.22 (active)	2.76
CACLRRRRRQAGNASASA [FS-1623]	8.28 (active)	7.74 (active)	5.47 (active)
